Compound activity from PubChem BioAssay.
GIRK2 activator: activators of NPY4-receptor-primed GIRK2 channels, summary, cell-based, HEK293, thallium flux; 34,000 tested, under 10 active; HEK293 GIRK2/NPY4 cells, thallium flux fluorescence; activation (% efficacy), % for hits at 37.5 µM; G protein-activated inward rectifier potassium channel 2 (Homo sapiens), P48051;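 active = primary screen hit, no activity in plain HEK293 cells, and in GIRK2-only cells above 5% efficacy rising with concentration; inactive = the rest, including fluorescent compounds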;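 note: efficacy is normalized control-subtracted fluorescence 15 s after thallium addition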
GluA2 TARP mod: modulators of GluA2-stargazin AMPA receptor complexes, primary screen, cell-based, membrane potential dye; 3.5% of 40,000 active; HEK293 GluA2+stargazin, membrane potential dye (FDSS), glutamate EC50; hits were called plate by plate, in both directions; AID 1259245, 2017; calls only at 30 µM; Voltage-dependent calcium channel gamma-2 subunit (Mus musculus) + Glutamate receptor 2 …;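 active = any of four per-well response measures lying three or more SD from its plate-wide compound average, in either direction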
Large screens that a line does not name were inactive; [ ] = remark or other dose. The sample as a whole holds a higher share of hits than the screen did.

O=C(c1ccc(=O)n(Cc2ccc(F)cc2)n1)N1CCN(c2cccc(Cl)c2)CC1	none
CCCCCCCCn1c(C)c(C)n2c3c(=O)n(C)c(=O)n(C)c3nc12	none
COc1cc(N2CCN(C(=O)Nc3cccc(C(F)(F)F)c3)CC2)nc(OC)n1	none
CCCc1cc(=O)[nH]c(-n2nc(-c3ccco3)cc2NC(=O)c2ccc3c(c2)OCO3)n1	none
COc1cccc(OC)c1C(=O)Nc1ccc([N+](=O)[O-])cn1	none (no result: GIRK2 activator)
COc1cc(NC(=O)Nc2ccc3c(c2)N(S(C)(=O)=O)CCC3)cc(OC)c1OC	none (no result: GluA2 TARP mod)
COC(=O)c1sccc1S(=O)(=O)NCC(C)(O)CCSC (centres undefined)	none
CC(C)(C)c1ccc(C(=O)NC(=S)Nc2ccc(S(N)(=O)=O)cc2)cc1Br	none
O=C1/C(=C/c2cccs2)Oc2cc(O)ccc21	GluA2 TARP mod active (no result: GIRK2 activator)
CCCCN1CC(c2nc3ccccc3n2CCOc2ccccc2OC)CC1=O (centres undefined)	GluA2 TARP mod active (no result: GIRK2 activator)
O=C(COc1ccc2ccccc2c1)NCC1COC2(CCCCC2)O1 (centres undefined)	none
COc1ccccc1C(=O)Nc1sc(SCC(N)=O)nc1-c1ccccc1	GluA2 TARP mod active
COc1cn(CC(=O)Nc2ccc(C)cc2)c(CSc2nc(C)cs2)cc1=O	GluA2 TARP mod active
O=C(Nc1ccc2c(c1)C(=O)NCC2)c1ccc(OC(F)(F)F)cc1	none (no result: GIRK2 activator)
Cn1c(C2CC(=O)N(CCc3ccccc3)C2)nc2ccccc21 (centres undefined)	none (no result: GIRK2 activator)
Cc1cc(=O)[nH]c(-n2nc(-c3ccco3)cc2NC(=O)C2CC2)n1	GluA2 TARP mod active
CCOc1nn(CC)cc1C(=O)Nc1cc(C)on1	none (no result: GIRK2 activator)
O=S(=O)(NCC#CCN1CCCCC1)c1ccc2ccccc2c1	GluA2 TARP mod active (no result: GIRK2 activator)
CC(C)(C)c1cc(NC(=O)CSCc2ccccc2)n(CCO)n1	GluA2 TARP mod active
COc1cccc(C(=O)N2CCN(c3ncnc4c3nnn4-c3ccc(Cl)cc3)CC2)c1	none (no result: GIRK2 activator)
CCc1nc2sc(C(c3ccc(Cl)c(Cl)c3)N3CCCC3)c(O)n2n1 (centres undefined)	none
O=C(CC1CCCC1)Nc1nc(CSCc2ccc(F)cc2)cs1	GluA2 TARP mod active
COc1ccc(C2(CNC(=O)Nc3c(F)cccc3F)CCCC2)cc1	none
CCOc1ccccc1C(=O)NC1CC(=O)N(c2ccccc2)C1 (centres undefined)	none (no result: GIRK2 activator)
Cc1noc(C)c1CCC(=O)N1CCC(c2nnc(C(C)C)o2)CC1	none
Cc1cc(C(F)(F)F)nn1CC(N)=O	none
CN(C)C(CNC(=O)c1ccccc1Cl)c1cccc2ccccc12 (centres undefined)	none (no result: GIRK2 activator)
O=C(NC1CCCC1)C1CCN(C(=O)c2n[nH]c3ccccc23)CC1	none
C=C(C)Cn1c(=O)c2c(nc3n(-c4cc(OC)ccc4OC)c(-c4ccccc4)cn23)n(C)c1=O	GluA2 TARP mod active
CN(C)C(CNC(=O)c1c(F)cccc1F)c1cccc2ccccc12 (centres undefined)	GluA2 TARP mod active (no result: GIRK2 activator)
COc1ccc(S(=O)(=O)N2CCCc3cc(NC(C)=O)ccc32)cc1	none (no result: GIRK2 activator)
CC(=O)OC(COc1ccc(N(C)C(C)=O)cc1)Cn1c2ccccc2c2ccccc21 (centres undefined)	GluA2 TARP mod active
Cc1ccc(C)c(Cn2c(=O)c3c(nc4n(-c5ccccc5O)c(C)cn34)n(C)c2=O)c1	none (no result: GIRK2 activator)
CCC(CC)C(=O)Nc1cc(C)nn1-c1nc2c(cnn2-c2cccc(C)c2)c(=O)[nH]1	GluA2 TARP mod active
COc1ccc(C(=O)Nc2cc(C3CC3)nn2-c2nc(C(C)C)cc(=O)[nH]2)cc1OC	GluA2 TARP mod active
CCOc1ccc(-n2nnnc2SC(C)C(=O)Nc2cc(C)on2)cc1 (centres undefined)	GluA2 TARP mod active (no result: GIRK2 activator)
O=C(NCCOc1ccc2nnc(-c3cccc(F)c3)n2n1)c1cc(-c2ccccc2)n[nH]1	GluA2 TARP mod active
COC(=O)c1ccc2c(=O)n(CCC(=O)N3CCC(Cc4ccccc4)CC3)c(=S)[nH]c2c1	none
CCc1ccc(S(=O)(=O)Nc2ccc3c(c2)N(C(=O)C2CC2)CC3)s1	GluA2 TARP mod active
COc1ccc(-c2nnc3ccc(OCCNC(=O)Nc4ccccc4C)nn23)cc1OC	GluA2 TARP mod active
C=C(Br)Cn1c(C2CC(=O)N(CCCC)C2)nc2ccccc21 (centres undefined)	none
COc1ccc(-n2nnnc2SC(C)C(=O)Nc2nccs2)cc1 (centres undefined)	GluA2 TARP mod active (no result: GIRK2 activator)
COc1ccc(Nc2nc(C)c([N+](=O)[O-])c(N3CCCC3)n2)c(OC)c1	none
Cc1cccc(C)c1NC(=O)C(=O)NCC1CCN(C(C)C)CC1	none (no result: GluA2 TARP mod)
COc1ccc(S(=O)(=O)CC(=O)Nc2ccc(O)c(-c3nc4ccccc4s3)c2)cc1	none
CCN(C(=O)CCN1C(=O)c2ccccc2S1(=O)=O)c1ccccc1C	none
O=C(O)CCN1CCN(Cc2ccccc2)CC1	none
O=C(COc1ccc(F)cc1)NCCS(=O)(=O)N1CCN(Cc2ccccc2)CC1	none
COc1cccc(NC(=O)C(C)Sc2nnnn2-c2ccc(C)cc2)c1 (centres undefined)	none (no result: GIRK2 activator)
Cn1nc(-c2cccc(NC(=O)c3cccnc3)c2)ccc1=O	GluA2 TARP mod active
Cc1c(C)n2c3c(=O)n(CC(N)=O)c(=O)n(C)c3nc2n1C1CCCCC1	GluA2 TARP mod active (no result: GIRK2 activator)
COc1ccc(N2CCCn3c2nc2c3c(=O)n(CCCc3ccccc3)c(=O)n2C)c(OC)c1	none (no result: GIRK2 activator)
COc1ccc(S(=O)(=O)CC(=O)Nc2nc(-c3cc(Cl)sc3Cl)cs2)cc1	GluA2 TARP mod active
CNC(=O)Cc1csc(NC(=O)c2csc(Nc3ccccc3)n2)n1	none (no result: GluA2 TARP mod)
CN1CCN(c2nc3c(c(=O)[nH]c(=O)n3C)n2CC(=O)c2ccc([N+](=O)[O-])cc2)CC1	GluA2 TARP mod active (no result: GIRK2 activator)
COc1cc(/C=C2\Oc3cc(OC(=O)c4c(OC)cccc4OC)ccc3C2=O)cc(OC)c1OC	none (no result: GIRK2 activator)
Cc1ccc(N2CCN(C(=O)N3CCCCC3)CC2)cc1Cl	none
COc1ccc(-c2noc(-c3c(SC)nn(CC(=O)Nc4ccc(C)c(C)c4)c3N)n2)cc1	none
COc1ccccc1NC(=O)c1ccc(S(=O)(=O)N(C)C2CCCCC2)cc1	none (no result: GIRK2 activator)
O=C(c1cccc(F)c1)N(CCCn1ccnc1)c1nc2c(F)cccc2s1	GluA2 TARP mod active
Cc1ccc(-c2nnc(NC(=O)c3ccc(S(=O)(=O)N(C)C)cc3)o2)cc1C	none
COc1ccc(CNC(=O)C(=O)NCCC2CCCCN2S(=O)(=O)c2ccccc2)cc1 (centres undefined)	none (no result: GIRK2 activator)
CC(C)(C)n1ncc2c(=O)n(NC(=O)/C=C/c3ccccc3)cnc21	GluA2 TARP mod active
COc1ccccc1CCNC(=O)CC1CCCCN1S(=O)(=O)c1ccccc1 (centres undefined)	none (no result: GIRK2 activator)
O=C(NCCOc1ccc2nnc(-c3ccccc3)n2n1)Nc1ccccc1	none
Cc1cc(C)c(S(=O)(=O)NCC2CCN(C3CCCC3)CC2)cc1C	none
COC(=O)c1sccc1S(=O)(=O)N(CC(=O)Nc1ccccc1)c1ccccc1	none
Cc1ccc(NS(=O)(=O)c2cc(N3C(=O)CCS3(=O)=O)ccc2C)cc1Cl	none
O=C(NCCN1CCn2cc(OCc3ccccc3)c(=O)cc2C1=O)c1ccccc1F	none
CC(C)N(C(=O)CSc1ncnc2c1nnn2C)C(C)C	none
CN1C=CC=C/C1=C(/C#N)c1nc(-c2ccccc2)cs1	GluA2 TARP mod active
Cc1cc(C)c(S(=O)(=O)N(C)c2ccc(Cl)cc2)cc1N(C)S(=O)(=O)c1ccccc1	GluA2 TARP mod active (no result: GIRK2 activator)
Cc1cccc(C)c1NC(=O)C(=O)NCC(c1cccc2ccccc12)N1CCCC1 (centres undefined)	none
Cc1cc(C(=O)Nc2sc3c(c2-c2nc4ccccc4s2)CCC(C)C3)on1 (centres undefined)	none
COc1ccc(CCC(=O)Nc2cc(-n3c(C)nc4ccccc4c3=O)ccc2F)cc1	none
O=c1ccc(-c2ccccc2)nn1CCCNS(=O)(=O)c1ccc2c(c1)CCCC2	GluA2 TARP mod active
CC(C)(C)C(=O)N1CCc2ccc(NS(=O)(=O)c3ccc(F)cc3F)cc21	none
